Assay results taken from the supplement of paper PMC10503962.

The compounds below were run on Trichuris muris adult worms (assay: mean motility score (Paragon pixel variance) of adult worms (arbitrary units); higher = more motile worms, i.e. less anthelmintic effect; extreme values may be limits of the assay). Conditions: 100 µM; 24 h.
Experimental: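 Primary ex vivo screen of 409 approved drugs against adult Trichuris muris worms: one worm per well in RPMI-1640 with penicillin/streptomycin, 100 µM drug in 1% DMSO, 37 °C, 5% CO2 for 24 h. Motility was recorded with INVAPP (200-frame movies) and scored with the Paragon pixel-variance algorithm. Values are means of triplicate wells run on three occasions; levamisole was the positive control and DMSO the negative control.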

Compared with `Cn1cnc([N+](=O)[O-])c1Sc1ncnc2nc[nH]c12` [azathioprine], `CCOC(=O)c1ncn2c1CN(C)C(=O)c1cc(F)ccc1-2` [flumazenil] is lower in mean motility score: 3550 for the first, 3230 for the second.

Compared with `C[C@@H]1C[C@H]2[C@@H]3CCC4=CC(=O)C=C[C@]4(C)[C@@]3(F)[C@@H](O)C[C@]2(C)[C@H]1C(=O)CO` [desoximetasone], `CN(C)[C@@H]1C(O)=C(C(N)=O)C(=O)[C@@]2(O)C(O)=C3C(=O)c4c(O)cccc4[C@@](C)(O)[C@H]3[C@H](O)[C@@H]12` [oxytetracycline] is higher in mean motility score: 772 for the first, 2120 for the second.

Going from `O=C(c1ccc(F)cc1)C1CCN(CCn2c(=O)[nH]c3ccccc3c2=O)CC1` [ketanserin] to `CCc1ccc(CCOc2ccc(CC3SC(=O)NC3=O)cc2)nc1` (stereo not given) [pioglitazone], the mean motility score falls from 3020 to 0.

First: CN(C)CCc1c[nH]c2ccc(C[C@H]3COC(=O)N3)cc12 [zolmitriptan]
Second: CNCc1ccc(-c2[nH]c3cc(F)cc4c3c2CCNC4=O)cc1 [rucaparib]
The mean motility score of the first is higher: 3180 for the first, 1130 for the second.

Compared with `Nc1ccn([C@H]2CC[C@@H](CO)O2)c(=O)n1` [zalcitabine], `Cc1cc(C2CCCCC2)n(O)c(=O)c1` [ciclopirox] is lower in mean motility score: 3920 for the first, 3190 for the second.

First: CCOC(=O)n1ccn(C)c1=S [carbimazole]
Second: CCOC(=O)[C@H](CCc1ccccc1)N[C@H]1CCc2ccccc2N(CC(=O)O)C1=O.Cl [benazepril hydrochloride]
The mean motility score of the first is lower: 1610 for the first, 2030 for the second.

First: CNC(=O)c1cc(Oc2ccc(NC(=O)Nc3ccc(Cl)c(C(F)(F)F)c3)cc2)ccn1 [sorafenib]
Second: CNC(=O)c1ccccc1Sc1ccc2c(/C=C/c3ccccn3)n[nH]c2c1 [axitinib]
The mean motility score of the first is lower: 781 for the first, 2490 for the second.

Going from `CCCCNc1cc(C(=O)O)cc(S(N)(=O)=O)c1Oc1ccccc1` [bumetanide] to `NS(=O)(=O)Cc1noc2ccccc12` [zonisamide], the mean motility score falls from 4880 to 2960.

Going from `CS(=O)(=O)c1cccc(C[C@H](NC(=O)c2c(Cl)cc3c(c2Cl)CCN(C(=O)c2ccc4ccoc4c2)C3)C(=O)O)c1` [lifitegrast] to `COC(=O)[C@H](c1ccccc1Cl)N1CCc2sccc2C1` [clopidogrel], the mean motility score falls from 3490 to 2110.

Going from `Oc1ccc(O)cc1` [hydroquinone] to `Nc1ccc(C(=O)O)c(O)c1` [aminosalicylic acid], the mean motility score rises from 4230 to 4450.

Going from `c1ccc(-c2ccc(C(c3ccccc3)n3ccnc3)cc2)cc1` (stereo not given) [bifonazole] to `CC(C)(F)C[C@H](N[C@@H](c1ccc(-c2ccc(S(C)(=O)=O)cc2)cc1)C(F)(F)F)C(=O)NC1(C#N)CC1` [odanacatib], the mean motility score rises from 20 to 3560.

Going from `CC(=O)Nc1c(I)c(NC(C)=O)c(I)c(C(=O)O)c1I` [diatrizoic acid] to `CCOC(=O)C1=C(COCCN)NC(C)=C(C(=O)OC)C1c1ccccc1Cl` (stereo not given) [amlodipine], the mean motility score falls from 1110 to 8.67.

First: COc1cc2nc(N(C)CCCNC(=O)C3CCCO3)nc(N)c2cc1OC (stereo not given) [alfuzosin]
Second: CCCCCNC(=N)N/N=C/c1c[nH]c2ccc(OC)cc12.O=C(O)/C=C\C(=O)O [tegaserod maleate]
The mean motility score of the first is higher: 2420 for the first, 0 for the second.

Going from `CN(C/C=C/C#CC(C)(C)C)Cc1cccc2ccccc12` [terbinafine] to `CC(C)NCC(O)COc1cccc2[nH]ccc12` (stereo not given) [pindolol], the mean motility score rises from 4560 to 4670.

First: NC(=O)OCC(COC(N)=O)c1ccccc1 [felbamate]
Second: O=C(NCCO[N+](=O)[O-])c1cccnc1 [nicorandil]
The mean motility score of the first is higher: 5470 for the first, 2790 for the second.

First: COC(=O)CCC(=O)CN.Cl [methyl aminolevulinate hydrochloride]
Second: C[C@H](CS)C(=O)N1CCC[C@H]1C(=O)O [captopril]
The mean motility score of the first is lower: 2550 for the first, 3330 for the second.

First: CCCN[C@H]1CCc2nc(N)sc2C1.Cl.Cl [pramipexole dihydrochloride]
Second: CC(C)(C)c1nc(-c2cccc(NS(=O)(=O)c3c(F)cccc3F)c2F)c(-c2ccnc(N)n2)s1 [dabrafenib]
The mean motility score of the first is higher: 3620 for the first, 6 for the second.

First: N=C(N)NCCN1CCCCCCC1.N=C(N)NCCN1CCCCCCC1.O=S(=O)(O)O [guanethidine sulfate]
Second: OCCN(CCO)c1nc(N2CCCCC2)c2nc(N(CCO)CCO)nc(N3CCCCC3)c2n1 [dipyridamole]
The mean motility score of the first is lower: 2380 for the first, 2870 for the second.

Compared with `O=C(O)/C=C/C(=O)O.OCCOCCN1CCN(C2=Nc3ccccc3Sc3ccccc32)CC1.OCCOCCN1CCN(C2=Nc3ccccc3Sc3ccccc32)CC1` [quetiapine fumarate], `CN1CCN(C2=Nc3cc(Cl)ccc3Nc3ccccc32)CC1` [clozapine] is lower in mean motility score: 3120 for the first, 2870 for the second.

`CN1CCC(=C2c3ccccc3CC(=O)c3sccc32)CC1` [ketotifen] and `CC(=O)OC(C)C[N+](C)(C)C.[Cl-]` (stereo not given) [methacholine chloride] are the same in mean motility score: 2220 for the first, 2220 for the second.
